Our source for the growth values is PubChem BioAssay (NCI).

Among the test systems are SR leukemia; RPMI-8226 leukemia; OVCAR-8 ovarian; OVCAR-5 ovarian; OVCAR-4 ovarian; SK-OV-3 ovarian; IGROV1 ovarian; OVCAR-3 ovarian; HS 578T breast; NCI/ADR-RES ovarian.
Assay in all cases: NCI-60 one-dose screen, 48 h (100 = growth as untreated, 0 = no growth, -100 = all killed)
What all share (conditions): 10 µM unless noted

Each structure is given as a SMILES string. “And” between values parts separate entries of the source, which are not always exact repeats. Identical values can stand only once. Compounds without any hit were thinned out: in the full panel of roughly 83,000, 20% have a hit.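 In brief: 96-well plates, 48 h treatment, single concentration, percent growth endpoint.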 Unmarked numbers belong to inactive results. The source made the active and inactive calls. How the source made its calls: active means growth percent below 10; inactive means the rest.

Turning to `C=C1C(=O)O[C@@H]2[C@H]3[C@H](COC(C)=O)[C@@H](OC(C)=O)C[C@H]3C(=C)[C@@H](O)C[C@@H]12`, the growth with SR leukemia was 72.6%; in the test on RPMI-8226 leukemia, 76%; with OVCAR-8 ovarian it was 92.1%; with OVCAR-5 ovarian, 97.2%; in the test on OVCAR-4 ovarian it was 110%; in the test on SK-OV-3 ovarian, 108%. Moreover, the growth is 101% in the test on IGROV1 ovarian, 80.9% with OVCAR-3 ovarian, 92.4% with HS 578T breast and 98.6% in the test with NCI/ADR-RES ovarian.

Consider `COc1cc(F)c(/C=C/c2cc(/C=C/c3cc(OC)c(OC)cc3F)n(-c3cc(F)cc(F)c3)n2)cc1OC`, for which the growth with SR leukemia was 8.98% (active); in the test with RPMI-8226 leukemia it was 18%; in the test with OVCAR-8 ovarian, 36.6%; with OVCAR-5 ovarian it was 51.4%; in the test with OVCAR-4 ovarian, 49.9%; with SK-OV-3 ovarian it was 108%. The growth with IGROV1 ovarian is 88.6%; in the test with OVCAR-3 ovarian it was 24.2%; with HS 578T breast, 38%; with NCI/ADR-RES ovarian, 12%.

For `CCC(=C(c1ccc(OCCCN(C)C)cc1)c1ccc(OCCCN(C)C)cc1)c1ccc(Cl)cc1`, the growth was -48.2% (active) with SR leukemia; -55.4% (active) with RPMI-8226 leukemia; -76.3% (active) with OVCAR-8 ovarian; -89.3% (active) in the test on OVCAR-5 ovarian; -85.8% (active) in the test on OVCAR-4 ovarian; -88.2% (active) in the test with SK-OV-3 ovarian. For the same compound, the growth in the test with IGROV1 ovarian is -84.9% (active); in the test with OVCAR-3 ovarian, -84.6% (active); with HS 578T breast, -77.4% (active); in the test on NCI/ADR-RES ovarian, -84.9% (active).

In the case of `N#Cc1ccccc1-c1ccc(Cn2c(-c3cscn3)nc3c(Cl)cccc32)cc1`, the growth in the test on SR leukemia is 55.2%; with RPMI-8226 leukemia it was 48.3%; with OVCAR-8 ovarian it was 78.2%; with OVCAR-5 ovarian, 86.8%; with OVCAR-4 ovarian, 62%; in the test with SK-OV-3 ovarian, 82.6%. Further, the growth in the test with IGROV1 ovarian was 89.1%; with OVCAR-3 ovarian, 63.3%; in the test on HS 578T breast, 85.5%; in the test on NCI/ADR-RES ovarian, 73.3%.

As to `O=C(NCc1cccnc1)/C(=C\c1ccc(Br)cc1)S(=O)(=O)c1ccccc1`, the growth in the test on SR leukemia is 55.9%; in the test with RPMI-8226 leukemia, 26.7%; in the test on OVCAR-8 ovarian, 3.01% (active); in the test with OVCAR-5 ovarian it was -41.3% (active); in the test with OVCAR-4 ovarian, 0.235% (active); with SK-OV-3 ovarian it was 10.2%. Besides, the growth was -11.3% (active) with IGROV1 ovarian, -96.7% (active) in the test on OVCAR-3 ovarian, 14.9% with HS 578T breast and 2.59% (active) with NCI/ADR-RES ovarian.

In the case of `Cc1nonc1-c1ccc2c(c1)OCO2`, the growth in the test on SR leukemia is 104%; in the test with RPMI-8226 leukemia, 94.1% and 91.7%; in the test on OVCAR-8 ovarian, 98.2% and 96.7%; with OVCAR-5 ovarian, 111% and 121%; with OVCAR-4 ovarian, 108% and 97.2%; with SK-OV-3 ovarian it was 97.3% and 107%. In addition, the growth in the test with IGROV1 ovarian is 108% and 116%; in the test with OVCAR-3 ovarian it was 101% and 105%; with HS 578T breast it was 107% and 145%; in the test on NCI/ADR-RES ovarian, 97.7%.

Turning to `COc1nc(=O)n(C2C=CC(=O)O2)cc1F` (stereo not given), the growth in the test on SR leukemia was -19.8% (active); with RPMI-8226 leukemia, 70.1%; in the test with OVCAR-8 ovarian, 46%; in the test on OVCAR-5 ovarian, 129%; in the test on OVCAR-4 ovarian, 71.3%; with SK-OV-3 ovarian, 98.7%. The growth in the test on IGROV1 ovarian is 116%; in the test with OVCAR-3 ovarian, 33.8%; in the test with HS 578T breast it was 94.4%; with NCI/ADR-RES ovarian it was 111%.

On to `Clc1ccc2c(NCCN3CCN(c4ccnc(N5CCCC5)n4)CC3)ccnc2c1`, for which the growth with SR leukemia is -12.2% (active); with RPMI-8226 leukemia, -10.6% (active); in the test on OVCAR-8 ovarian, 36.8%; in the test on OVCAR-5 ovarian, 68.8%; with OVCAR-4 ovarian it was 57.8%; in the test on SK-OV-3 ovarian, 90%. Moreover, the growth in the test on IGROV1 ovarian is 47.8%; in the test on OVCAR-3 ovarian, 40.8%; with HS 578T breast, 76.4%; in the test with NCI/ADR-RES ovarian, 49%.

`C=C1CC[C@@H]2[C@](C)(COC(C)=O)[C@H](OC(C)=O)CC[C@@]2(C)[C@@H]1CC(Nc1ccc(S(=O)(=O)Nc2nccs2)cc1)C1=CCOC1=O` (stereo not given in full): the growth with SR leukemia is -5.84% (active); with RPMI-8226 leukemia it was -13.3% (active); in the test on OVCAR-8 ovarian, 4.39% (active); with OVCAR-5 ovarian it was 7.82% (active); in the test with OVCAR-4 ovarian it was 38%; in the test on SK-OV-3 ovarian, 79.9%. Also, the growth was 12.6% in the test with IGROV1 ovarian, -70.2% (active) in the test on OVCAR-3 ovarian, 51.9% with HS 578T breast and 9.2% (active) in the test on NCI/ADR-RES ovarian.

For `CCNC(=S)n1nc(SC)c(C(=O)OCC)c1N`, the growth with SR leukemia is 89.2%; in the test with RPMI-8226 leukemia it was 110%; with OVCAR-8 ovarian, 110%; in the test with OVCAR-5 ovarian it was 84.8%; in the test on OVCAR-4 ovarian, 96.7%; in the test with SK-OV-3 ovarian, 94%. The growth in the test on IGROV1 ovarian was 90.6%; with OVCAR-3 ovarian, 97.7%; in the test with HS 578T breast, 110%; in the test on NCI/ADR-RES ovarian, 94.8%.

With `COc1ccc2c(c1)oc1c(C)c3c(c(C)c12)C(=O)N(Nc1ccccc1)C3=O`, the growth in the test with SR leukemia is 104%; in the test on RPMI-8226 leukemia, 112%; in the test with OVCAR-8 ovarian it was 104%; with OVCAR-5 ovarian, 92%; with OVCAR-4 ovarian, 100%; in the test on SK-OV-3 ovarian it was 92%. Also, the growth is 102% in the test with IGROV1 ovarian, 105% in the test on OVCAR-3 ovarian, 105% in the test on HS 578T breast and 112% in the test with NCI/ADR-RES ovarian.

As to `COc1ccc(Nc2nn3c(SCC(=O)c4ccc(C)cc4)nnc3s2)cc1`, the growth in the test on SR leukemia was 68.9%; in the test on RPMI-8226 leukemia, 98%; with OVCAR-8 ovarian it was 94.8%; in the test with OVCAR-5 ovarian, 99.3%; in the test with OVCAR-4 ovarian, 108%; with SK-OV-3 ovarian, 79.2%. Also, the growth was 91.4% with IGROV1 ovarian, 110% in the test on OVCAR-3 ovarian, 92.2% in the test on HS 578T breast and 104% in the test on NCI/ADR-RES ovarian.

With `O=c1c(/C=C/c2ccco2)nnc2sc(Nc3ccc(Cl)cc3)nn12`, the growth is 96% in the test with SR leukemia; 101% with RPMI-8226 leukemia; 101% in the test with OVCAR-8 ovarian; 97.1% in the test with OVCAR-5 ovarian; 90.7% in the test on OVCAR-4 ovarian; 86.4% in the test with SK-OV-3 ovarian. For the same compound, the growth in the test on IGROV1 ovarian is 68.8%; in the test on OVCAR-3 ovarian, 106%; in the test with HS 578T breast it was 91%; with NCI/ADR-RES ovarian, 102%.
